± gives the standard deviation of the averaged measurements. Whole data set: some 25,000 sequences, median “ln(normalized median fluorescence intensity)” near 8.9, cut for the highest 2% near 10. The sample holds the highest values, similar sequences and a random draw of the others, so the mix is not that of the screen.
These sequences were tested on PfAP2-LT AP2 domain (GST-tagged) (assay: gcPBM binding intensity (ln(normalized median fluorescence intensity)); higher = stronger DNA binding).
How it was run: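 The highest Masliner-normalised natural-log median intensity across replicate spots of either probe orientation is reported as binding intensity. GST-tagged P. falciparum DNA-binding domains expressed in E. coli were applied for 1 h to an Agilent 4 × 180k array of primer-extended double-stranded 36-bp intergenic genomic probes plus negative controls, and bound protein was detected with Alexa488 anti-GST antibody and scanned at 488 nm.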
With “AACATAATAAAAAAACGTACATAATTTTATATACAT [XGTACX_site6602]” the “gcPBM binding intensity (ln)” value was 8.87 ± 0.41. For “AAAAAAAAAAAACATACACACAAATAAATACATACA [CACACA_site6073]”, the “gcPBM binding intensity (ln)” value was 9.23 ± 0.36. In the case of “CATATATATAAATACACACACACACCCCTTATAATT [CACACA_site4064]”, the “gcPBM binding intensity (ln)” value is reported as 10.2 ± 0.15. “CACATACCCATACAAACACACATTATATATATATAT [CACACA_site4965]” was tested, and the “gcPBM binding intensity (ln)” value was 9.56 ± 0.33. For “TGAACATGTTAAAATAAACACACAGCTAAGGTTTTT [CACACA_site7934]”, the “gcPBM binding intensity (ln)” value was 8.94 ± 0.4. In the case of “ACTATATTTCTATAATGTACAAAAATAAATCATATG [XGTACX_site3337]”, the “gcPBM binding intensity (ln)” value is reported as 8.64 ± 0.39. “TACACGCATGGACACACACACACACCCATATATATA [CACACA_site4522]” was tested, and the “gcPBM binding intensity (ln)” value was 10.3 ± 0.35. In the case of “TAAAAAAAAAAAAATACACACACACCGATATATATA [CACACA_site8498]”, the “gcPBM binding intensity (ln)” value is reported as 9.76 ± 0.19. “AAAATAAGCGTGAAACGTACATATTACATTATTATA [XGTACX_site8914]” was tested, and the “gcPBM binding intensity (ln)” value was 8.78 ± 0.56. With “TATAATGATGATGATAGTACGTATTAGTATAAAAAA [XGTACX_site9]” the “gcPBM binding intensity (ln)” value was 8.81 ± 0.52. With “GGAATATAAATACATACACACATATATATATATATA [CACACA_site4998]” the “gcPBM binding intensity (ln)” value was 10 ± 0.33. With “GGAAAAAAATATAAAAGTACTTTTTATTTATTTTAT [XGTACX_site7418]” the “gcPBM binding intensity (ln)” value was 8.4 ± 0.51. “TATATACAAAATGCCTGTACATATATATTTATTTAT [XGTACX_site761]” was tested, and the “gcPBM binding intensity (ln)” value was 8.85 ± 0.35. “AATATAAATAAACACACACACATATATATATATATT [CACACA_site2906]” was tested, and the “gcPBM binding intensity (ln)” value was 9.79 ± 0.21. With “TTATCATTATATAGTTGTACATATTTATTTATAAAA [XGTACX_site2310]” the “gcPBM binding intensity (ln)” value was 8.45 ± 0.44. For “AACATACACATATACACACACACATATATACATATA [CACACA_site1093]”, the “gcPBM binding intensity (ln)” value was 9.89 ± 0.23. With “AAAAAAAGATTATACACACACATATATAAACATACA [CACACA_site4553]” the “gcPBM binding intensity (ln)” value was 9.54 ± 0.3. With “AGGATACACGGACACACACACATATAGATTTATATA [CACACA_site6552]” the “gcPBM binding intensity (ln)” value was 9.78 ± 0.51. “ATTTATATATATGTATGTACGTATGTGTGTATATGT [XGTACX_site7587]” was tested, and the “gcPBM binding intensity (ln)” value was 9.36 ± 0.35. “TATATTATTTTATATTGTACATACCAAATATTATAT [XGTACX_site1693]” was tested, and the “gcPBM binding intensity (ln)” value was 8.68 ± 0.41. For “TATATATACATATACACACACACACCGATATATATA [CACACA_site8706]”, the “gcPBM binding intensity (ln)” value was 9.9 ± 0.29. “TACACATACAGACATACACACATACCCATATACTCA [CACACA_site5037]” was tested, and the “gcPBM binding intensity (ln)” value was 9.6 ± 0.41. “ATGTAGACTGAAACCACACACACATATATATATATA [CACACA_site606]” was tested, and the “gcPBM binding intensity (ln)” value was 10.2 ± 0.2. For “AGGATACACGGACACACACACATATATATATATATA [CACACA_site4654]”, the “gcPBM binding intensity (ln)” value was 10.43 ± 0.078. In the case of “AGTGAATATTACGAAACACACAAAAAAATACATTTC [CACACA_site511]”, the “gcPBM binding intensity (ln)” value is reported as 9.09 ± 0.38. For “ATCAAAAACATACCTACACACACAATATGTATATAT [CACACA_site9171]”, the “gcPBM binding intensity (ln)” value was 9.51 ± 0.28. With “TTGCCATTAATTTATACACACACATTTTAATTTTTT [CACACA_site8150]” the “gcPBM binding intensity (ln)” value was 9.16 ± 0.39. “GGATTTTAATGAACACGTACATAAAATTAAATAAAT [XGTACX_site7023]” was tested, and the “gcPBM binding intensity (ln)” value was 8.73 ± 0.45. “AATAAACATAAATACACACACAAAAAAAAAAACATA [CACACA_site4396]” was tested, and the “gcPBM binding intensity (ln)” value was 9.64 ± 0.33. For “GATGGATTTATTTAAAGTACATATTTAAAAAACTGT [XGTACX_site7567]”, the “gcPBM binding intensity (ln)” value was 8.51 ± 0.49. “ATAAATAAAAACACAAAACAAAACAAAACAAAACAA [CACACA_negctrl_site1257]” was tested, and the “gcPBM binding intensity (ln)” value was 8.82 ± 0.4. “ATAAAAATATATGAAACACACAGTTTCTATAAGAAA [CACACA_site4156]” was tested, and the “gcPBM binding intensity (ln)” value was 8.68 ± 0.47. For “AAAAAATAAATAAATAGTACTTTAAAAGAAAAAAAA [XGTACX_site5051]”, the “gcPBM binding intensity (ln)” value was 8.55 ± 0.51. With “GTTACACAAACAAACACACACACACGCACGCACAAA [CACACA_site7191]” the “gcPBM binding intensity (ln)” value was 10 ± 0.2. For “ACTATTAAAATGAATACACACAAATATAAAAATATA [CACACA_site4145]”, the “gcPBM binding intensity (ln)” value was 8.96 ± 0.5. In the case of “TGTTTATTACTCAGGTGTACTCAATTTTTTTTTTTT [XGTACX_site3470]”, the “gcPBM binding intensity (ln)” value is reported as 8.72 ± 0.47. In the case of “AAAAAATATTGAAGTACACACATTATGAACTTTTTT [CACACA_site1733]”, the “gcPBM binding intensity (ln)” value is reported as 8.78 ± 0.42. For “TACAGACAGAAATGCACACACATATATATATATATA [CACACA_site2283]”, the “gcPBM binding intensity (ln)” value was 10.2. For “TTTTGCAAATATTACTGTACACAATCTCATATAATT [XGTACX_site2584]”, the “gcPBM binding intensity (ln)” value was 8.81 ± 0.35. With “TATATGTTATATTGGACACACACAATAAACATTATG [CACACA_site8480]” the “gcPBM binding intensity (ln)” value was 9.21 ± 0.38. In the case of “ACCATACATACATACACACACACACCCATATATATA [CACACA_site2917]”, the “gcPBM binding intensity (ln)” value is reported as 10.2 ± 0.26. With “AGGAAAAAAAAAATGTGTACTTAAAAAAAAAAAATT [XGTACX_site1471]” the “gcPBM binding intensity (ln)” value was 8.51 ± 0.65. “ATATAATAAAATGACACACGCATATATATATATATA [CACACA_site2789]” was tested, and the “gcPBM binding intensity (ln)” value was 9.955 ± 0.021. In the case of “CACCCACTAATAAACACACACATATATATATATATA [CACACA_site389]”, the “gcPBM binding intensity (ln)” value is reported as 10.3 ± 0.18. In the case of “TATAAATATACACCCACACACATATATAAATAAATA [CACACA_site7717]”, the “gcPBM binding intensity (ln)” value is reported as 9.65 ± 0.16. For “TCATAGTAGAAACACACACACACACCCATATATATA [CACACA_site1737]”, the “gcPBM binding intensity (ln)” value was 10.1 ± 0.23. With “AATTAAATTATAAGCACACACATATATATATATATA [CACACA_site3351]” the “gcPBM binding intensity (ln)” value was 9.81 ± 0.057. For “TAAATTAAAAGACACACACACAAAAAAAAAAAAAAA [CACACA_site7131]”, the “gcPBM binding intensity (ln)” value was 9.4 ± 0.44. With “ATAATTTTATATAAATGTACATACATTTTTATTATA [XGTACX_site7368]” the “gcPBM binding intensity (ln)” value was 8.61 ± 0.4. In the case of “AATGTACACCCACCCACACACAAACAAATATATATA [CACACA_site5521]”, the “gcPBM binding intensity (ln)” value is reported as 10.1 ± 0.4. For “AAGTAAAAAAATAGCACACACACAAAAACACCCACA [CACACA_site1291]”, the “gcPBM binding intensity (ln)” value was 9.92 ± 0.16. For “ATTTTTTTTATTCAATGTACTTTTTTTTATATATAT [XGTACX_site4978]”, the “gcPBM binding intensity (ln)” value was 8.8 ± 0.45. “ACTTTTTTTTTGTGTGTGCACTCGATTATATACATA [GTGCAC_site9846]” was tested, and the “gcPBM binding intensity (ln)” value was 9.57 ± 0.46. In the case of “TTTTTTTTTTTTTTTACACACTATAGGGAAAAAAAA [CACACA_site1916]”, the “gcPBM binding intensity (ln)” value is reported as 8.21 ± 0.37. “AAAAAAAAAAAAAACACACACACACCCATAAATATA [CACACA_site151]” was tested, and the “gcPBM binding intensity (ln)” value was 10.2 ± 0.15. With “TATATATAATATATATATATGGAAATTCTTTTAAAT [XGTACX_negctrl_site50]” the “gcPBM binding intensity (ln)” value was 8.41 ± 0.38. For “CAAAGACACAAACACACACACACATACATACATACA [CACACA_site453]”, the “gcPBM binding intensity (ln)” value was 10.3 ± 0.42. For “TATAAAAGTAGACACACACACATATAAATATAAATA [CACACA_site6567]”, the “gcPBM binding intensity (ln)” value was 9.66 ± 0.27. For “TACACCCACCAACACACACACACACTAATAAAAAAA [CACACA_site8060]”, the “gcPBM binding intensity (ln)” value was 10.1 ± 0.44.
